Source: PubChem BioAssay (NCATS)
Records with an inconclusive call do not appear. Where a call stands in place of a potency, no number is given. Calls of active or inactive are those of the source. The call rests on the fitted dose curve; in most records, active means well fitted cell-killing curve with a large enough effect; inconclusive means small, poorly fitted or top-dose-only effect; inactive means flat fitted curve, though single readings scatter. *1 amine or outer side, *2 acyl side, *3 side chain or, on linkers, in order; H or OH if unused. Where a SMILES comes first, the peptide text is derived from it. Bridges are numbered along the chain shown (N, C = ends). [ ]: non-standard residue; d: D form. The star is where a group is joined. X5 = NC1=N[C@@H]([C@H](N[*:1])C(=O)[*:2])C[C@H](O)N1; ΔAla(Z-3-ureido) = NC(=O)N/C=C(\N)C(=O)O; β3hOrn = NCCC[C@H](N)CC(=O)*; Dap = NC[C@H](N)C(=O)O

Test: qHTS assay to identify small molecule inhibitors of chordoma cells - UCH-2 (AID 1259356)
Conditions: UCH-2 chordoma viability, CellTiter-Glo ATP luminescence, 48 h; series mostly up to 46.1 µM
From the text: NIH Chemical Genomics Center [NCGC]
Chordoma is a rare and slow growing tumor that can occur anywhere along the spine, from the base of the skull to the tailbone. Current treatment options for chordoma is surgery and radiation therapy for those who are not candidates for surgery. But chordomas tend to return in the same location or surrounding areas of the original tumor after surgery and/or radiation. Chemotherapy can slow down the progression of the tumor. As chordoma is slow growing, the general cytotoxic agents that kill fast growing cells are ineffective, and some patients have been reported to respond to molecularly targeted drugs.
NCATS Pharmaceutical Collection (NPC) containing approximately 3000 clinically approved and investigational drugs were used to screen at 15 concentrations in a chordoma cell lines, UCH-2, to identify small molecule compounds that can inhibit chordoma cell growth.
NCGC Assay Protocol Summary:
Human chordoma cell line UCH-2 was dispensed at 800 per well in 4uL of culture medium into white solid bottom 1536-well plates (Corning Life Sciences, Corning, NY) using a Multidrop Combi (Thermo Scientific, Waltham, MA) dispenser. The assay plates were incubated at 37 C and 5% CO2 for an overnight, and then 23nL of compounds dissolved in DMSO and positive control were transferred using a Pintool station (Wako, San Diego, CA). Compound treatment was followed by the addition of 1uL of the combination compounds (1uM Auranofin, 500nM each of Camptothecin, Doxorubicin, Rubitecan, and Topotecan) and assay medium to each well of the assay plates using Flying Reagent Dispenser (FRD, Aurora Discovery, San Diego, CA). The assay plates were incubated at 37 C and 5% CO2 for 48hr. Then 5uL of CellTiter-Glo reagent (Promega Corporation, Madison, WI) was added to each well of the assay plates using FRD. After 30min incubation at room temperature, the luminescence signal was quantified using a ViewLux plate reader (PerkinElmer, Shelton, CT).

SMILES	Potency
OC[C@H]1OC([S-])[C@H](O)[C@@H](O)[C@@H]1O.[Au+] (stereo not given in full)	inactive
COC(=O)[C@H]1[C@H]2C[C@@H]3c4[nH]c5cc(OC)ccc5c4CCN3C[C@H]2C[C@H](OC)[C@@H]1OC	inactive
CC1=CC(=O)NS(=O)(=O)O1	inactive
C=CC(C)(O)CC/C=C(\C)CCC=C(C)C (stereo not given)	inactive
CC1=C(/C=C/C(C)=C/C=C/C(C)=C/C(=O)Oc2c(C)c(C)c3c(c2C)CC[C@@](C)(CCC[C@H](C)CCC[C@H](C)CCCC(C)C)O3)C(C)(C)CCC1	inactive
Cc1c(C)c2c(c(C)c1OC(=O)CCC(=O)O)CC[C@@](C)(CCC[C@H](C)CCC[C@H](C)CCCC(C)C)O2	inactive
CC1CCC(NC(=O)N(CCCl)N=O)CC1 (stereo not given)	inactive
CC12CCC(C[N+](C)(CCC[N+](C)(C)C)C1)C2(C)C (stereo not given)	inactive
CCOC(=S)SSC(=S)OCC	inactive
CCN(CC)CCOc1ccc2nc(N(C)C)sc2c1	inactive
COc1ccc(C(=O)/C(Br)=C\C(=O)O)cc1	inactive
NC(N)=NCC1COc2ccccc2O1 (stereo not given)	inactive
CCN(CC)C(=O)[C@]1(c2ccccc2)C[C@@H]1CN	inactive
C=C1CC[C@H](O)CC1=C/C=C1\CCC[C@]2(C)[C@@H]([C@H](C)CCCC(C)(C)O)CC[C@@H]12	inactive
CC/C=C\C/C=C\C/C=C\C/C=C\C/C=C\CCCC(=O)O	inactive
COc1ccc(/C=N/NC(=O)c2ccncc2)c(C(=O)O)c1OC	inactive
CC(C)(C)c1ccc(CN2CCN(C(c3ccccc3)c3ccc(Cl)cc3)CC2)cc1 (stereo not given)	inactive
O=C1CC[C@@H](C(=O)N[C@H]2C[C@@H]2c2ccccc2)N1	inactive
[O]=[Bi][O]C(=O)[O][Bi]=[O]	inactive
NCC[C@H](O)C(=O)N[C@@H]1C[C@H](N)[C@@H](O[C@H]2O[C@H](CN)CC[C@H]2N)[C@H](O)[C@H]1O[C@H]1O[C@H](CO)[C@@H](O)[C@H](N)[C@H]1O	inactive

SMILES	Potency
COc1cc2c(cc1OC)[C@@H](c1ccccc1)CN(C)CC2	inactive
CN1C(C(=O)Nc2ccccn2)C(=O)c2sc(Cl)cc2S1(=O)=O (stereo not given)	inactive
CC(C)(Oc1ccc(C2CCCc3ccccc32)cc1)C(=O)O (stereo not given)	inactive
CSCCC(N)C(=O)O (stereo not given)	inactive
O=C(O)/C=C/C(=O)Nc1ccc(S(=O)(=O)Nc2nccs2)cc1	inactive
CSc1nc2cc(Oc3cccc(Cl)c3Cl)c(Cl)cc2[nH]1	inactive
Cc1ncc(COP(=O)(O)O)c(CN)c1O	inactive
O=C(O)/C=C/c1ccccc1	inactive
O=C(OC[C@H]1O[C@](O)(COC(=O)c2cccnc2)[C@@H](OC(=O)c2cccnc2)[C@@H]1OC(=O)c1cccnc1)c1cccnc1	inactive
NCCC[C@H](N)CC(=O)N[C@H]1CNC(=O)[C@H]([C@H]2C[C@H](O)NC(N)=N2)NC(=O)/C(=C/NC(N)=O)NC(=O)[C@H](CO)NC(=O)[C@H](CO)NC1=O (β3hOrn-[Dap]SS[ΔAla(Z-3-ureido)][X5]; lactam 1-C)	inactive
CCN(CC)CCOCCOC(=O)C(CC)(CC)c1ccccc1	inactive
CC/C(=C(/CC)c1ccc(OP(=O)(O)O)cc1)c1ccc(OP(=O)(O)O)cc1	inactive
Cc1cc(C)c(NC(=O)C[C@H](CC(=O)O)c2cccc3ccccc23)c(C(=O)N2CCC3(CCCC3)CC2)c1	inactive
OCCOCCOCCO	inactive
CC1(O)CCC(C(C)(C)O)CC1 (stereo not given)	inactive
O=C1NCCN1c1ncc([N+](=O)[O-])s1	inactive
O=C1c2ccccc2C(=O)C1c1ccc(F)cc1	inactive
CC(=O)N=c1sc(S(N)(=O)=O)nn1C	inactive
CO[C@@H]1[C@H](OC(=O)/C=C/C=C/C=C/C=C/C(=O)O)CC[C@]2(CO2)[C@H]1[C@@]1(C)O[C@@H]1CC=C(C)C	inactive
CCc1ccc(S(=O)(=O)O)cc1	inactive
